Here are results for 50 compounds from PubChem BioAssay AID504842 (National Center for Advancing Translational Sciences (NCATS), 2011).

Structures are written as SMILES. The campaign covered roughly 330,000 compounds. About 100 (0.03%) were called active. Not shown: some 1% with an inconclusive outcome. What follows is part of a selection rich in actives, with near analogues and random picks from the rest. Unmarked numbers belong to inactive results. Calls come from the whole dose curve; as a rule, active = well fitted inhibition curve with a large enough effect; inconclusive = small, poorly fitted or top-dose-only effect; inactive = flat fitted curve, though single readings scatter.
% is set by controls: 0 for no effect and ±100 for the full control effect; potency is the fitted concentration of half-maximal effect.

In the assay the test system is Chaperonin Mm-Cpn (Methanococcus maripaludis). Put plainly: Inhibitors of TCP-1 ring complex (TRiC) of Methanococcus maripaludis (MmCpn): qHTS.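 For Potency: enzyme at 25 nM with ATP substrate at 10 µM during the reaction.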 Note: nearly all actives have a fitted effect of over 80% in size. Particulars: purified Mm-Cpn ATPase, ADP Transcreener TR-FRET; series mostly up to 76.9 µM; activity, negative = inhibition: at the top concentration. The text has this:
The eukaryotic chaperonin TRiC (for TCP-1 ring complex) is an essential and conserved chaperone required for the folding and activation of 10-15% of the proteins encoded by the human genome. […] The TRiC complex consist of two stacked 7-9 membered rings, each containing a central cavity. Substrates are folded within the cavity in an ATP-dependent manner. TRiC is a complex of eight different, essential proteins. As each of the genes encoding the eight subunits is essential for cell viability and no protocol has been developed to over-express this enzyme to high levels. That is why several groups studying the TRiC chaperonin have turned to the archaeal homolog of TRiC, Methanococcus maripaludis (Mm-CPN), and have used this enzyme as a model system for the study of the type II chaperonin family. Small molecule inhibitors of the Mm-CPN enzyme would be extremely useful to study the mechanism of chaperonin activity. Importantly, TRiC and Mm-CPN both require ATP hydrolysis for function. Furthermore, the ATP binding sites are highly conserved among these type II chaperonins. This provides us with an easy, well tested and straightforward assay to identify inhibitors of chaperonin activity. The Mm-CPN assay was developed in 1536-well plate format using the HTRF Transcreener ADP assay kit (Cisbio, Bedford, MA). This assay applied the time resolved fluorescence resonance energy transfer (TR-FRET) principle. ATP in the presence of Mm-CPN is converted to ADP + Pi. An antibody labeled with Eu3+-Cryptate specific and bound to ADP labeled with […] (d2) competes with the unlabeled ADP generated by Mm-CPN. The resulting TR-FRET signal is inversely proportional to the concentration of ADP in the sample. In this assay a reduction in TR-FRET signal is observed with ATP turnover. NIH Chemical Genomics Center [NCGC] NIH Molecular Libraries Probe Centers Network [MLPCN] MLPCN Grant: DA030554-01A1 Assay Submitter (PI): Judith Frydman, Stanford University
Purified Mm-CPN was supplied by the laboratory of Dr. Judith Frydman. Protein samples were stored at -80C as single use aliquots. Protein was thawed in ambient temperature water bath and placed on ice once thawed. Buffer was prepared fresh day of screen. The buffer composition below was used to prepare the working solution of the Mm-CPN protein and ATP substrate. The buffer is comprised of 30 mM TRIS pH 7.4, 100mM KCl, 5mM MgCl2, and 1mM DTT. A final concentration of 25nM Mm-CPN and 10uM ATP per well were used in the screen. Instructions according to the manufacturer were followed for the ADP Transcreener kit. Used 1536 well Greiner white, medium binding (MB), solid bottom plates. Plates were read on the PerkinElmer EnVision plate reader using Excitation = 320 nm and Emission = […], 665 nm. Protocol- 1.Dispense 1.5ul per well of working [Mm-CPN] = 50nM (or 75 ng / well) 2.Spin plate at 1000 rpm for 30 seconds 3.23nl of compound transferred per well 4.Incubate at 37degC for 10 minutes 5.Dispense 1.5ul per well of working [ATP] = 20uM 6.Incubate at 37degC for 30 minutes 7.Dispense 3ul per well of Anti-ADP Cryptate / ADP-d2 mix (prepared as instructed by Cisbio) 8.Incubate at ambient for 30 minutes 9.Read using EnVision
A general note: Quantitative high-throughput screening tests each substance at several concentrations.
On to `Cc1ccc(-n2nc(C)c(C(=O)O)c2-n2cccc2)cc1`, for which the “activity, negative = inhibition” value is 2.77% (inactive).
`Cc1cccc(N(Cc2ccccc2)C(=O)c2ccccc2F)c1`: the “activity, negative = inhibition” value was -2.75% (inactive).
Still for that read-out and setting: for `CC(C)OC(=O)C(C#N)c1nc2ccccc2nc1N1CCN(Cc2ccc3c(c2)OCO3)CC1` (stereo not given) the value was -0.332% (inactive); for `CC(C)(C)c1cc2cccnc2n1Cc1cccc(F)c1`, 1.5% (inactive).
On the same count and under the same terms, for `OCCNc1nc2ccccc2n1-c1ncnc2sc3c(c12)CCC3` the value was 0.0901% (inactive); for `Nc1ccn(C2CC(O)C(CO)O2)c(=O)n1` (stereo not given), 1.62% (inactive).
As for `CN(C)c1ccc(N/C=C/C(=O)C(F)(F)F)cc1`, the Potency was 25.1 µM (active).
Turning to `Cc1cc(Cl)ccc1NNC(=O)c1snnc1C`, the “activity, negative = inhibition” value was 5.25% (inactive).
Turning to `Cc1ccc(CNC(=O)c2ccccc2CCc2ccccc2)cc1`, the “activity, negative = inhibition” value is -0.428% (inactive).
Still for that read-out and setting: for `C=CCC(NCCCO)c1cccc(OC)c1OC` (stereo not given) the value was -2.38% (inactive); for `COc1ccc([C@H]2CC(=O)C=C(/C=C/c3ccc(Cl)cc3)C2)cc1`, -0.334% (inactive).
On the same count and under the same terms, for `NC(=O)N1CCCC1C(=O)Nc1ccc(Cl)c(Cl)c1` (stereo not given) the value was -1% (inactive).
Same read-out and setting: for `CCC1CCCCN1C(=O)CSc1nc(C)cc(C)n1` (stereo not given) the value was -8.6% (inactive); for `O=C(CCNC(=O)c1ccc([N+](=O)[O-])cc1)NC1CCCCC1`, -2.91% (inactive); for `Cc1ccccc1N1CCN(CCCN2C(=O)C3CCCCN3C2=O)CC1` (stereo not given), -0.311% (inactive).
Consider `COCCn1c(SCC(=O)N2CCCCCC2)nc2c(c1=O)SCC2`, for which the “activity, negative = inhibition” value was -22% (inactive).
`CCc1ccc(Nc2nnc(SCC(=O)c3ccc4c(c3)NC(=O)CO4)s2)cc1`: the “activity, negative = inhibition” value was -6.83% (inactive).
Still for that read-out and setting: for `CCN(CC(=O)Nc1cc(Cl)ccc1C)C(=O)CSCc1ccccc1` the value was 1.09% (inactive).
Still for that read-out and setting: for `CCOc1ccc(C(CCc2ccccc2)NC(=O)c2ccc(OC)c(OC)c2)cc1OCC` (stereo not given) the value was 0.0376% (inactive); for `CC(=O)Nc1cccc(C(=O)OCC(=O)NCc2cc(C)c(O)c(C)c2)c1`, 0.893% (inactive).
The same measure, in the same setting: for `Cc1ccc(NC(=O)Cn2cccc2C2=NC(c3ccccc3)CO2)c(C)c1` (stereo not given) the value was -0.418% (inactive); for `COc1ccc(O)c(/C=N/N=C/c2cccc([N+](=O)[O-])c2)c1`, 1.75% (inactive).
For `COC(=O)c1ccc(/C=C/c2c(-c3ccc(OC)cc3)sc3ccccc23)cc1`, the “activity, negative = inhibition” value is 1.68% (inactive).
Still for that read-out and setting: for `O=C(NCc1ccccc1CN1CCCC1)C1CCN(S(=O)(=O)c2ccc(Cl)cc2)CC1` the value was -0.604% (inactive).
For the compound `N#Cc1ccc(-c2nc3cc(C#N)c(C#N)cc3nc2-c2ccccc2)cc1C#N`, the “activity, negative = inhibition” value was 0.293% (inactive).
As for `COc1cccc(N2CC(C(=O)NCc3n[nH]c(=O)c4ccccc34)CC2=O)c1` (stereo not given), the “activity, negative = inhibition” value is 2.26% (inactive).
With `CC(=O)Nc1ccc(S(=O)(=O)N2CCN(S(=O)(=O)c3cccs3)CC2)cc1`, the “activity, negative = inhibition” value is 0.0491% (inactive).
For the compound `CCc1nnc(NC(=O)C2CCN(C(=O)c3ccccc3C)CC2)s1`, the “activity, negative = inhibition” value was 0.687% (inactive).
Still for that read-out and setting: for `C=CS(=O)c1sc(Cl)c(N2CCOCC2)c1[N+](=O)[O-]` (stereo not given) the value was -1.91% (inactive); for `O=S(=O)(c1cc(Cl)ccc1Cl)N1CCN(Cc2ccco2)CC1`, 0.0715% (inactive).
With `CCOc1ccc(NC(=O)CN(C)C(=O)CSc2ccccc2)cc1OCC`, the “activity, negative = inhibition” value is -1.05% (inactive).
Still for that read-out and setting: for `COC(=O)c1ccc(Nc2ncnc3sccc23)cc1` the value was -13.1% (inactive); for `CC1(C)C/C(=C(/C#N)C(N)=O)CCO1`, -0.376% (inactive).
Same read-out and setting: for `Cn1c2cc(B(O)O)sc2c2cnn(Cc3ccccc3F)c(=O)c21` the value was -0.659% (inactive); for `CC(NC(=O)COC(=O)c1ccc(Cl)cc1O)c1ccc(F)cc1` (stereo not given), -3.48% (inactive); for `Cc1ccc(C)c(NC(=O)C(c2ccccc2)N2CCN(CC(=O)NC3CC3)CC2)c1` (stereo not given), -0.786% (inactive).
Still for that read-out and setting: for `CC(C)(C)c1ccc(S(=O)(=O)N2CCN(C(=O)c3ccc4c(c3)C(=O)N(Cc3ccncc3)C4=O)CC2)cc1` the value was -0.64% (inactive); for `CN(CC(=O)NCCc1ccc(F)cc1)CC(=O)Nc1ccc(F)c(F)c1F`, 1.1% (inactive).
As for `CC(C)N(C(=O)Cn1cc(SCC(=O)N2CCCC2)c2ccccc21)C(C)C`, the “activity, negative = inhibition” value is 0.718% (inactive).
Same read-out and setting: for `CN(C)CCCNc1c2c(c(C#N)c3nc4ccccc4n13)CCC2` the value was -0.924% (inactive).
Same read-out and setting: for `Cc1cc(=O)oc2cc(OCC(=O)Nc3nnc(C4CC4)s3)ccc12` the value was -0.34% (inactive); for `Cc1cccc(N(C(=O)Cc2cccs2)C(C(=O)NC2CCCC2)c2ccsc2)c1` (stereo not given), -0.0327% (inactive).
For the compound `CC(=O)Nc1cccc2c1[n+]([O-])c(C)c(C)[n+]2[O-]`, the “activity, negative = inhibition” value was 0.959% (inactive).
As for `O=C(CSc1nnc(CN2CCCC2)n1-c1ccc(F)cc1)c1ccc2c(c1)OCO2`, the “activity, negative = inhibition” value is -11% (inactive).
On the same count and under the same terms, for `CC(C)c1ccc(N2CCN(C(=O)c3ccccc3NC(=O)/C=C(\C(=O)O)c3ccccc3)CC2)cc1` the value was 1.56% (inactive); for `COc1ccc(-c2[nH]ncc2CN(Cc2nccn2C)C(C)C)cc1F`, -2.61% (inactive); for `O=C(CCC(=O)Nc1ccccc1)N/N=C/c1ccccc1F`, 0.276% (inactive).
The same measure, in the same setting: for `CCCNCc1cc(OCC)c(OCC(=O)Nc2ccccc2)cc1Br` the value was -4.4% (inactive).
On the same count and under the same terms, for `Cc1nc(NC2=NC(C(=O)Nc3ccc(Cl)cc3)CC(=O)N2)nc2ccccc12` (stereo not given) the value was 0.566% (inactive); for `O=S(=O)(c1ccc(-c2ccccc2)cc1)N1CCCC1`, -3.69% (inactive).
